# Measured values published in ChEMBL document CHEMBL2218924, “A broad activity screen in support of a chemogenomic map for kinase signalling research and drug discovery” (Biochem J, 2013).
# Columns and labels:
# [1] = molecular target: T1, Ephrin type-B receptor 1 (Homo sapiens) (UniProt P54762); conditions: at 10 µM
# T1 sequence (whole entry): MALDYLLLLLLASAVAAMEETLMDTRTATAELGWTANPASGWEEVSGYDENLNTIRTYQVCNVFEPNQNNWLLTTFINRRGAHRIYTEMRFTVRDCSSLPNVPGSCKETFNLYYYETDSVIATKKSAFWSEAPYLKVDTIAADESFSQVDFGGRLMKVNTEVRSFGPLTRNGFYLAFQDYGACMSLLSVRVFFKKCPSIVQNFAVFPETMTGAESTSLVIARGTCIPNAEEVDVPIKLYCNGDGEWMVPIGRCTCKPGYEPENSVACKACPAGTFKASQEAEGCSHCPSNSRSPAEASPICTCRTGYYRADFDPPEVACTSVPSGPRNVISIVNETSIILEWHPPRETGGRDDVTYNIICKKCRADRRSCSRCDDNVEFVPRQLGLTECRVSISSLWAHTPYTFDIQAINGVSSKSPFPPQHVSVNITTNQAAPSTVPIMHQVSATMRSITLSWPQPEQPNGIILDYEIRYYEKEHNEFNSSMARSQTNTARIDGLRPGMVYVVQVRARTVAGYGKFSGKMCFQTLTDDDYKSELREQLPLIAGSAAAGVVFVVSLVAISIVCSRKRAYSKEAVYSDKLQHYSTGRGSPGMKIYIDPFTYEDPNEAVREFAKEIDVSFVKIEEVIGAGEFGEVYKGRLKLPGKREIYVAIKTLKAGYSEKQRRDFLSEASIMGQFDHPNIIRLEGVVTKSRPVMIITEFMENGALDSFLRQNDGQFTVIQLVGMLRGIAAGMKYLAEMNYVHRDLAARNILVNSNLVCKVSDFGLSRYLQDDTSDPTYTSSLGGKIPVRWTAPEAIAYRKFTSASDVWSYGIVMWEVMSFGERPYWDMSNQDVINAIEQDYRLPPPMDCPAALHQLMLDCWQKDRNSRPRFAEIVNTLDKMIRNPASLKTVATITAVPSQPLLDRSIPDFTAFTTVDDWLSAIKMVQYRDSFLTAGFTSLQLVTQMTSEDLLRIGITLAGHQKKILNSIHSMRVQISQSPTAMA
# [2] = molecular target: T2, Ephrin type-B receptor 2 (Homo sapiens) (UniProt P29323); conditions: at 1 µM
# T2 sequence (whole entry): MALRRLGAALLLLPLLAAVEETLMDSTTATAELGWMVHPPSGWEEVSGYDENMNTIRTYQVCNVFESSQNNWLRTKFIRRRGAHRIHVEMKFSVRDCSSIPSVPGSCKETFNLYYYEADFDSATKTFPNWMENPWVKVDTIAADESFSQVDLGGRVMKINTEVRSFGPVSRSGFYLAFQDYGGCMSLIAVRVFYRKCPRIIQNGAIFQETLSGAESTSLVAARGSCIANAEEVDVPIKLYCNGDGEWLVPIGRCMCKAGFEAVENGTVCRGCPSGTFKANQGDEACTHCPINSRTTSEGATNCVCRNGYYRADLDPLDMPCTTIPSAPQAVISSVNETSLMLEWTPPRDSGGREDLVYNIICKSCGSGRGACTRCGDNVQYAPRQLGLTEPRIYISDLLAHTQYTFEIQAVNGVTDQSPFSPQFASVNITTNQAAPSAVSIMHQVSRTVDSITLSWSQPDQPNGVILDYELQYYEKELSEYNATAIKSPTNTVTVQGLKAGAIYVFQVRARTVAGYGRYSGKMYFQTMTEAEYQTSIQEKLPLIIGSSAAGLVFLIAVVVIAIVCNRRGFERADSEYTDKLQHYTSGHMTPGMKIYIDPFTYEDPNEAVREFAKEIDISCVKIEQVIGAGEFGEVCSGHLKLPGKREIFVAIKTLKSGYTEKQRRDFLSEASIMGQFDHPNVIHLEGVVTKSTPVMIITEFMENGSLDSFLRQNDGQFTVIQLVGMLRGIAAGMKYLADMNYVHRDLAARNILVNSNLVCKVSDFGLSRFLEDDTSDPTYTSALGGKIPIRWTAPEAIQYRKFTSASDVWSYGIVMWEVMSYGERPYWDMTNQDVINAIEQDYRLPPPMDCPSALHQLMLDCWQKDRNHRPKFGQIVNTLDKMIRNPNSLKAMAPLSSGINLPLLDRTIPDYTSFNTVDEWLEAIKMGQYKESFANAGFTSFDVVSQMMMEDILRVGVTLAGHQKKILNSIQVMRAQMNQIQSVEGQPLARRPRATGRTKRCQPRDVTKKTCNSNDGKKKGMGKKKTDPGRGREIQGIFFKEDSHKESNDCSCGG
# [3] = molecular target: T2, Ephrin type-B receptor 2 (Homo sapiens); conditions: at 10 µM
# [4] = molecular target: T3, Ephrin type-B receptor 3 (Homo sapiens) (UniProt P54753); conditions: at 1 µM
# T3 sequence (whole entry): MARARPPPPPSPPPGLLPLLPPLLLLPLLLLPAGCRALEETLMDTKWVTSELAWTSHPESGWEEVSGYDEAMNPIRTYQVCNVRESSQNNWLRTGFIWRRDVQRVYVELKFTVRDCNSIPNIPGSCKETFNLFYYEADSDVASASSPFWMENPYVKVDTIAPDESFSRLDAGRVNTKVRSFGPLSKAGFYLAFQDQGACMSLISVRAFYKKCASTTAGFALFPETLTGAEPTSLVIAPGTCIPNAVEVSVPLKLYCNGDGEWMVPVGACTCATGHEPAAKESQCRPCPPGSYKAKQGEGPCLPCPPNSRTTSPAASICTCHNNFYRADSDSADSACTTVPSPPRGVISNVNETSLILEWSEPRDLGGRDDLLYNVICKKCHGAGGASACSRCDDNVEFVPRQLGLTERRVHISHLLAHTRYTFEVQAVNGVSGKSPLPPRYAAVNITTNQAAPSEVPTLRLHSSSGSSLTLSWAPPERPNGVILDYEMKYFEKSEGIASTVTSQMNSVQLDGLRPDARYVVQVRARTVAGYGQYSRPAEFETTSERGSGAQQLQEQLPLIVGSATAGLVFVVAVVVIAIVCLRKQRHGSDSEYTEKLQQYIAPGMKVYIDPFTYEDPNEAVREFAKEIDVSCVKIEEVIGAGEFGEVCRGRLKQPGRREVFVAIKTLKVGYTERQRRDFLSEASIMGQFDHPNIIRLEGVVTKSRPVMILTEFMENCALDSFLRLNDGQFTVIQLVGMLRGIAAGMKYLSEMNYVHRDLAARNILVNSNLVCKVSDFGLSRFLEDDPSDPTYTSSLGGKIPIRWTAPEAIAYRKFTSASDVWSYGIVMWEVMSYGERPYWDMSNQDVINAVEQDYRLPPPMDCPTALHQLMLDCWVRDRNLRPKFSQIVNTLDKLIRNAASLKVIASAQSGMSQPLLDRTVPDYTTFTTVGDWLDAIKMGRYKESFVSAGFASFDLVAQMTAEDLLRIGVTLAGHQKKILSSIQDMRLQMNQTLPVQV
# [5] = molecular target: T3, Ephrin type-B receptor 3 (Homo sapiens); conditions: at 10 µM
# [6] = molecular target: T4, Ephrin type-B receptor 4 (Homo sapiens) (UniProt P54760); conditions: at 1 µM
# T4 sequence (whole entry): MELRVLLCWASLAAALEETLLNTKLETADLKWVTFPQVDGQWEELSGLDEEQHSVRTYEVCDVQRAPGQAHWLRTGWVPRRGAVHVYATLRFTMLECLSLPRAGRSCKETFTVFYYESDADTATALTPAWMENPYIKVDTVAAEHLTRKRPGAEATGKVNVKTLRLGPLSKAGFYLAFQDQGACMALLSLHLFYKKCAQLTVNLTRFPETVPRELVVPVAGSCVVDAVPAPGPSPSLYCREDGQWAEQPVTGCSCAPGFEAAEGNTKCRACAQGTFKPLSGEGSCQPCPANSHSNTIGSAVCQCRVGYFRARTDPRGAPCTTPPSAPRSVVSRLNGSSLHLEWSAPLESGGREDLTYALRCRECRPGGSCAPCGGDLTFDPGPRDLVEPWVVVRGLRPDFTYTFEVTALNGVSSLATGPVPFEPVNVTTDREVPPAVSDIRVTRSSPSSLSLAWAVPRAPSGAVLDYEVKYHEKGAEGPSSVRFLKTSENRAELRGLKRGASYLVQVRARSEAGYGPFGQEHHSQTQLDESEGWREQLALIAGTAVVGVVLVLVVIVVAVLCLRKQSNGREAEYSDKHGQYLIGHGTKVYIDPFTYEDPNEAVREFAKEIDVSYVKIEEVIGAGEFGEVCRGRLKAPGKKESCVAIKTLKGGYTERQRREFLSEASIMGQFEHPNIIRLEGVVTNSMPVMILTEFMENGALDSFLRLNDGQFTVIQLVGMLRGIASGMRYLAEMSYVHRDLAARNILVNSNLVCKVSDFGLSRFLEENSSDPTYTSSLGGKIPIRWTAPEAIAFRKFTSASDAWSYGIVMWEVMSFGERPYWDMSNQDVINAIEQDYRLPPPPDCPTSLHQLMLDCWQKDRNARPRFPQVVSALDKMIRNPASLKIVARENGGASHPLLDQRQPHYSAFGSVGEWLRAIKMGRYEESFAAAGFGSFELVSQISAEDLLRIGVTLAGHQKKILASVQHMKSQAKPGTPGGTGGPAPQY
# [7] = molecular target: T4, Ephrin type-B receptor 4 (Homo sapiens); conditions: at 10 µM
# [8] = molecular target: Receptor tyrosine-protein kinase erbB-4 (Homo sapiens) (UniProt Q15303); conditions: at 1 µM
# [9] = molecular target: Receptor tyrosine-protein kinase erbB-4 (Homo sapiens) (UniProt Q15303); conditions: at 10 µM
# [10] = molecular target: Focal adhesion kinase 1 (Homo sapiens) (UniProt Q05397); conditions: at 1 µM
# Focal adhesion kinase 1 (Homo sapiens), sequence (Q05397 2-1052 limits assumed): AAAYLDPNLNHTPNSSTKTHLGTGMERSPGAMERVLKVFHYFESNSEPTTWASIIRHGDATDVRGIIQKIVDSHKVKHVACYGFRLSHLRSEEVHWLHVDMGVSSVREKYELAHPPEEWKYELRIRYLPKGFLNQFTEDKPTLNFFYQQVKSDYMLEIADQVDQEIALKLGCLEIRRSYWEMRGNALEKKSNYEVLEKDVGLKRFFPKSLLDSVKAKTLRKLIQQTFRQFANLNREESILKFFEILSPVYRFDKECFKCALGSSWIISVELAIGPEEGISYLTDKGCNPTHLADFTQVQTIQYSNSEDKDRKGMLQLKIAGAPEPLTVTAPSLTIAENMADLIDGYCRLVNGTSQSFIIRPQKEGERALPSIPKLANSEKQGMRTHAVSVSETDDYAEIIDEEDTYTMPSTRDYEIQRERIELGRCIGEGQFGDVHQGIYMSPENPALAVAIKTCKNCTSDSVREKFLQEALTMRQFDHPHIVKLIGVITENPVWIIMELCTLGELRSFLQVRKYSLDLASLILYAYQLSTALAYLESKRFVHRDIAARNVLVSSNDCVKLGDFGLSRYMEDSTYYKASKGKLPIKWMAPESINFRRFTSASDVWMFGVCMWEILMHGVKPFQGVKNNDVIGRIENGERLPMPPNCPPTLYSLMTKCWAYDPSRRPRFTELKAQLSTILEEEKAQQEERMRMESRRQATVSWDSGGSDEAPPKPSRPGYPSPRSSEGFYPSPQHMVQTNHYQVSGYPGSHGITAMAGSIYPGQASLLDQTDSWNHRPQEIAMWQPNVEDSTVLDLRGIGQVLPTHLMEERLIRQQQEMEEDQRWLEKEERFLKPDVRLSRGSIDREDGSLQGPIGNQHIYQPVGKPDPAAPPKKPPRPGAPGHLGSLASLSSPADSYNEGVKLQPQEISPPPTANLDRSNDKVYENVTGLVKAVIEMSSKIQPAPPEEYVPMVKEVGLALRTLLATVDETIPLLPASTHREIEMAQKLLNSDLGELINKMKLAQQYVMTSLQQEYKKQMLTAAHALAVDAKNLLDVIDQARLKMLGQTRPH
# Receptor tyrosine-protein kinase erbB-4 (Homo sapiens), sequence (Q15303 whole entry): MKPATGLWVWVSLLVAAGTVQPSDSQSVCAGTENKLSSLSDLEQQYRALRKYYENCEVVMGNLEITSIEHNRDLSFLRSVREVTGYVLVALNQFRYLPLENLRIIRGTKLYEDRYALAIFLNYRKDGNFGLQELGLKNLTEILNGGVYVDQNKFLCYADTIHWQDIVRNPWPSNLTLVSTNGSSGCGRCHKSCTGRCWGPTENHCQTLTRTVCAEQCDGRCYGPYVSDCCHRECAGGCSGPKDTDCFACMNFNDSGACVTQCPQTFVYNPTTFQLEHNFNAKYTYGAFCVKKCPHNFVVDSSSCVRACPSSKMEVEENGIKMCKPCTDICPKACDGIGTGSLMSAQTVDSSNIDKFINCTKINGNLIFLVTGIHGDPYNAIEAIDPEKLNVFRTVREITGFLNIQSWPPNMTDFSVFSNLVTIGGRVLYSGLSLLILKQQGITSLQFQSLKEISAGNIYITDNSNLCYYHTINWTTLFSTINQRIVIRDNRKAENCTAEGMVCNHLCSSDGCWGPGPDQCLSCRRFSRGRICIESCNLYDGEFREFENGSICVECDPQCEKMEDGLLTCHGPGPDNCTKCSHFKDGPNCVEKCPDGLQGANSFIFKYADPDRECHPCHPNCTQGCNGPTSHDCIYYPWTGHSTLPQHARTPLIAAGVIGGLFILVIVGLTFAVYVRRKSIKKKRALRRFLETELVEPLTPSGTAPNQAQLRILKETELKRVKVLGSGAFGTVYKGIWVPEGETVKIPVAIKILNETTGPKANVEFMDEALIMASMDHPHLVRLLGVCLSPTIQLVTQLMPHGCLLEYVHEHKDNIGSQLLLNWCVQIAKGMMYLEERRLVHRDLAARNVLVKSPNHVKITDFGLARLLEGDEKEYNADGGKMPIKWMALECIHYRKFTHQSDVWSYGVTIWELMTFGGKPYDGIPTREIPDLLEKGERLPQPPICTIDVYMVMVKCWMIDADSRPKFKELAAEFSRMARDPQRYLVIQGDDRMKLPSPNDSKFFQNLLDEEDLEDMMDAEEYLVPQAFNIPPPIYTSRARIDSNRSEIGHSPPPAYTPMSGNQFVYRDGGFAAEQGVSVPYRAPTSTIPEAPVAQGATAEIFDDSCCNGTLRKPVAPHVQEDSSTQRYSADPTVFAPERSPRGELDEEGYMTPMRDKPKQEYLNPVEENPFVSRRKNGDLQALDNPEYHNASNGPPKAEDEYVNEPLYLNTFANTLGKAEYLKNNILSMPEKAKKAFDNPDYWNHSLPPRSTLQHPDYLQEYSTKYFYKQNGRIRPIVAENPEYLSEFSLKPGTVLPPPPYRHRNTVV
smiles,measurement,setting,value
Nc1cccc(-c2cc3c(Oc4cccc(O)c4)ncnc3[nH]2)c1,residual activity,[1],-1%
same,residual activity,[2],4%
same,residual activity,[3],-1%
same,residual activity,[4],105% (inactive)
same,residual activity,[5],90%
same,residual activity,[6],2%
same,residual activity,[7],-3%
same,residual activity,[8],71%
same,residual activity,[9],19%
same,residual activity,[10],87%
